Reference: article PMC10163288
These entries were drawn from the full list. The hit rate among all sequences tested is not known here.

B1: il10ra_site1_normal_mot_HHH_b2_08186_000000021_0001_43_56_H_._HHH_b2_05014_af2_0002_0000100001_0000002_0 (protein)
chain: SSSSDEEELRELIEEAEELLERGNPEEALEVVLRALQLAFELSNAETLQRIWELLKRIATSSSSS
B2: il10ra_site1_sap_21_mot_HHH_b2_02463_af2_000000222_0001_1_19_H_._HHH_b1_01285_0001_0000200013_0000001_0_0001 (protein)
chain: SSSSDEANQEALELVVEAVRLALRGNPEEAKEVLEEARELAREGNNERLVKMIEDMLRALDSSSS
B3: il10ra_site1_sap_26_mot_HHH_b1_01707_000000240_0001_1_17_H_._HHH_b2_07405_0001_0000500060_0000001_0_0001 (protein)
chain: SSSSDQEFARLMMEALHLAFQLRDPETLRELWELYRRYAEEGDPRYEEALEELLEELRERSSSSS
B4: il10ra_site1_normal_mot_HHH_b2_03328_af2_000000127_0001_1_19_H_._f3d5fbb9806109dc41c8faca98c9de00_0001_1_0001_0000300008_0000002_0_af2pred_dldesign_0_af2pred (protein)
chain: LELSRLLSDAVITAKNPELAQRLAEVAREIAEDPSKLEELLAELLEEAKAAGDEEVVALLEKALE
B5: il10ra_site1_normal_mot_HHH_b2_06767_000000020_0001_41_56_H_._HHH_b2_06012_0001_0000200016_0000002_0_af2pred_0001 (protein)
chain: SSSSSVHEAAQLLLRVARALKEGDEELLEELRKELEELLKKLDDERARLAVRAALAAIKNFSSSS
B6: il10ra_site1_sap_27_mot_HHH_b1_06128_000000102_0001_1_20_H_._HHH_b1_02043_af2_0001_0000100004_0000002_0_0001 (protein)
chain: SSSSDVEEEVRELLEEAQRYYEEGNPQEVFRLIEEAIKVASEHGDEEAQKLVHEFLHEMFGSSSS
B7: il10ra_site1_normal_mot_HHH_b2_00984_000000042_0001_1_20_H_._HHH_b1_04863_af2_0001_0000500015_0000001_0 (protein)
chain: SSSSSDEEEELEELLEQLKKALEENDRELVAQLARRLVQLAFRLSDPEALQEAWELIRLLSSSSS
B8: il10ra_site1_normal_mot_HHH_b1_01821_000000158_0001_23_39_H_._HHH_b1_04578_0001_0000500034_0000001_1 (protein)
chain: SSSSSEFQRLAQRAVQLAFRLSDQEVLRRIWELFKRYIEEGDPRLEEELEELLEELEERGSSSSS
B9: il10ra_site1_normal_mot_HHH_b2_00277_af2_000000172_0001_1_17_H_._HHH_b1_06276_0001_0000100006_0000001_0_af2pred_0001 (protein)
chain: SSSSSSTEEEVEELLEEAKRIEDPEERSYVLTEAWALAYRLNDPELEREIEEVAKRLTSSSSSSS
B10: il10ra_site1_sap_17_mot_HHH_b2_04681_000000155_0001_43_57_H_._HHH_b2_07038_af2_0001_0000400013_0000001_0_0001_af2pred_dldesign_0_af2pred (protein)
chain: SSSSSSSDPERILALIRRALEEEDPEKARELLEEALRLAKEAGNEVAIRAAEYLLRQVSSSSSSS
B11: il10ra_site1_normal_mot_HHH_b2_03328_af2_000000127_0001_1_19_H_._HHH_b1_08499_0001_0000200023_0000001_0 (protein)
chain: SSSSDVAEEAYELSRRAAELLYQGNPEEARELLEEAEELLKERGDHVILFAVRLLLRILNSSSSS
B12: il10ra_site1_normal_mot_HHH_b2_00475_000000107_0001_44_57_H_._HHH_b2_03520_0001_0000400025_0000001_0 (protein)
chain: SSSSDEEEVSHLLFRALQLLEEGDKEEAEELVEEAKRIAEESNDPELERYVEIAEHFVKAHSSSS
B13: il10ra_site1_sap_33_mot_HHH_b2_07521_000000141_0001_20_37_H_._HHH_b2_01915_0001_0000700039_0000001_1_0001 (protein)
chain: SSSSSEEVEELLEQARELAEEGDFEEAAKLLLEALQIAAELQDPELLRLVWEVLHEVARLNSSSS
B14: il10ra_site1_sap_40_mot_HHH_b1_00102_af2_000000216_0001_43_57_H_._HHH_b1_07360_0001_0000500039_0000002_0_0001_af2pred_0001 (protein)
chain: SSSSSDEEELEEEAKRLMEELEKHGDPELFTRLAELAKLLAELGNPLFEEVAELLARLQSSSSSS
B15: il10ra_site1_sap_25_mot_HHH_b2_05540_000000178_0001_1_18_H_._ems_p1-15H-GBL-16H-GABBL-16H_0381_0001_0001_0001_0001_0000500025_0000002_0_0001 (protein)
chain: SSSSSDMEELYRRIAELLRRLREVSPEEREELLREAKELAEELNNEYLKRAIEHMARAVNSSSSS
B16: il10ra_site1_sap_27_mot_HHH_b2_02537_000000065_0001_1_20_H_._HHH_b2_03111_af2_0001_0000200010_0000001_0_0001 (protein)
chain: SSSSSAAEELKEIIEELLRLQREGDEEEFEKLIEEAERELKEKGDQLSLRIIEYILRLFHSSSSS
B17: il10ra_site1_normal_mot_HHH_b1_02062_000000185_0001_1_20_H_._HHH_b1_02799_af2_0001_0000300032_0000001_0 (protein)
chain: SSSSDELLQEVYELSREAAELDSDGDKEEAEKILEEAEEIAKELGNELFLFQVEYMLRLLKSSSS
B18: il10ra_site1_normal_mot_8756ee2cf497b5429c717dfc0c0bcfd6_0001_000000186_0001_1_13_H_._HHH_b2_02097_0001_0000100006_0000001_0 (protein)
chain: SSSSDLEEAIELVRRVVELLHEGNVEEARELVEEAEKVVEEAGNDVLRWQLEYLKRLLERDSSSS
B19: il10ra_site1_normal_mot_HHH_b2_02053_af2_000000006_0001_3_19_H_._HHH_b1_07461_0001_0000100009_0000001_0_af2pred_0001 (protein)
chain: SSSSSASEEVRKLLREALELLDKGNPEEAEELVEEAVRIAEENNNPVLLFVAEFLLKDIRGSSSS
B20: il10ra_site1_normal_mot_HHH_b2_00837_af2_000000287_0001_40_54_H_._HHH_b2_01069_af2_0001_0000200019_0000002_0 (protein)
chain: SSSSDEEERIKKLIEEVEELLEEGDPEEALELLFEATHFALELGNAELLREIWELVRSLKSSSSS
B21: il10ra_site1_normal_mot_HHH_b2_02386_000000054_0001_1_20_H_._HHH_b2_05043_0001_0000400073_0000003_0 (protein)
chain: SSSSTDESYELLREAIEEVIRLYKEGNPEEAEKVVEEVARRLEELGNPLAARQLENLLRLLSSSS
B22: il10ra_site1_normal_mot_HHH_b1_04771_000000013_0001_40_56_H_._HHH_b2_04957_af2_0001_0000100002_0000001_1 (protein)
chain: SSSSSEEVEEAVELSTKAFRLALRGNDEEAEEVLKEALKIAEEGNDPRIREVVEDLLQALSSSSS
B23: il10ra_site1_normal_mot_HHH_b1_01879_000000050_0001_1_18_H_._HHH_b1_00727_af2_0001_0000600044_0000002_0_af2pred_0001 (protein)
chain: SSSSSEEVLRLLLEALKLIRRGDLEEAEEVLKEMERLAEELNDEQARRAVEVLKRLLEELGSSSS
B24: il10ra_site1_sap_19_mot_HHH_b2_00335_000000038_0001_43_57_H_._HHH_b1_03234_0001_0000400063_0000002_0_0001 (protein)
chain: SSSSEAVKRVAELLREASKLQNDGNPEEAERVAEEALEVAEEGNNPLLEWQARFLLHRIRNSSSS
B25: il10ra_site1_normal_mot_HHH_b1_02708_af2_000000019_0001_23_39_H_._e0a7e7c149437fae01dc270677924e9f_0001_1_0001_0000100001_0000001_0 (protein)
chain: SLEEEVTELVRELGLPPMVESAVRSFVLAKELGDEEYLKIAEHFLEAQARRDPNVEEVLRFLRER
B26: il10ra_site1_normal_mot_HHH_b2_04646_000000019_0001_1_20_H_._HHH_b2_05789_af2_0001_0000400029_0000001_0 (protein)
chain: SSSSSDEEEAREEAERLLEEAEQIEDRHEVARLLYRASRLAAEGQDDELARRLVKLFARLSSSSS
B27: il10ra_site1_normal_mot_HHH_b2_00475_000000107_0001_44_57_H_._HHH_b2_01638_af2_0001_0000900052_0000002_0 (protein)
chain: SSSSEAEQRVAELLFRALRLLYEGNPEEAKEVVEEARRLAEENNDEELEEYVRILKHFIESHSSS
B28: il10ra_site1_normal_mot_8756ee2cf497b5429c717dfc0c0bcfd6_0001_000000186_0001_1_13_H_._HHH_b2_00335_af2_0001_0000300021_0000001_0_af2pred_0001 (protein)
chain: SSSSSDRLRELLELLRRIIELSRDGDPEEARKLIEEAQELAEELNDEVAKAILEFLEEHVNSSSS
B29: il10ra_site1_normal_mot_HHH_b1_00999_000000080_0001_41_55_H_._HHH_b1_02031_af2_0001_0000100001_0000001_0 (protein)
chain: SSSSSDEEEEEVERLLEEAEKIPDPRERNEILLEALHIALELGDEELLQLVWKVVKELGSSSSSS
B30: il10ra_site1_normal_mot_HHH_b1_05326_000000242_0001_1_20_H_._HHH_b1_05311_0001_0000100004_0000001_0 (protein)
chain: SSSSSSDEALELSRRAFKAALHGNPEEARELLEEALELAEERGDERLARIIQDLLKVLSSSSSSS
B31: il10ra_site1_sap_12_mot_HHH_b1_06789_af2_000000041_0001_1_20_H_._HHH_b2_05839_af2_0001_0000300031_0000002_0_0001 (protein)
chain: SSSSSDEEEIEELLREIKELLENNDRERALELIQEALRVIFQHSDEEALRELFELVRKLGSSSSS
B32: il10ra_site1_sap_22_mot_HHH_b2_03220_af2_000000223_0001_23_40_H_._HHH_b1_01542_0001_0000500044_0000001_0_0001_af2pred_0001 (protein)
chain: SSSSSEEEVEELERRIEELLEEGNRHEAAALILRLFALAHELRDPEVEEEARRLAQLAANSSSSS
B33: il10ra_site1_normal_mot_HHH_b2_06857_af2_000000179_0001_42_54_H_._HHH_b1_05676_af2_0001_0000100011_0000001_0 (protein)
chain: SSSSDETEEVVELLRRAAELHSDGDHEEARRLLEEAQELAEELGNELLRYQIEFAERSLDSSSSS
B34: il10ra_site1_sap_25_mot_HHH_b1_01879_000000050_0001_1_18_H_._HHH_b1_08444_0001_0000100004_0000001_0_0001 (protein)
chain: SSSSSTQELYELSRKAMELLRNGNPEEAEKLLEEALELAEEEGNWAAIVALRYILRAIRRSSSSS
B35: il10ra_site1_sap_17_mot_HEEHE_1605_000000211_0001_40_56_H_._9e622f7d73aa0ff91040b48e8c7f7504_0001_1_af2_0001_0000600013_0000002_0_0001 (protein)
chain: SSSSSDANHEALELVLEAMHAMLRGDREEAERLLEEALELAREGNNERLAKQIEILLENASSSSS
B36: il10ra_site1_normal_mot_HHH_b1_04065_000000255_0001_41_56_H_._HHH_b1_07236_0001_0000100003_0000001_1 (protein)
chain: SSSSDEEYRREVEELLEEAEQIEDPHERAEVLARALRRAYEGRDPELFRLVDRVAIELYFSSSSS
B37: il10ra_site1_sap_21_mot_HHH_b2_06979_000000158_0001_42_57_H_._HHH_b1_00540_af2_0001_0000100003_0000001_0_0001 (protein)
chain: SSSTLTERIYKLSEKALELLKQGDTEEAEEVVEEAIELAEEAGSRVLAHVLEFLLEAIKRRSSSS

biological target: il10ra, Q13651; assay: yeast display titration
Sequence (Q13651 whole entry): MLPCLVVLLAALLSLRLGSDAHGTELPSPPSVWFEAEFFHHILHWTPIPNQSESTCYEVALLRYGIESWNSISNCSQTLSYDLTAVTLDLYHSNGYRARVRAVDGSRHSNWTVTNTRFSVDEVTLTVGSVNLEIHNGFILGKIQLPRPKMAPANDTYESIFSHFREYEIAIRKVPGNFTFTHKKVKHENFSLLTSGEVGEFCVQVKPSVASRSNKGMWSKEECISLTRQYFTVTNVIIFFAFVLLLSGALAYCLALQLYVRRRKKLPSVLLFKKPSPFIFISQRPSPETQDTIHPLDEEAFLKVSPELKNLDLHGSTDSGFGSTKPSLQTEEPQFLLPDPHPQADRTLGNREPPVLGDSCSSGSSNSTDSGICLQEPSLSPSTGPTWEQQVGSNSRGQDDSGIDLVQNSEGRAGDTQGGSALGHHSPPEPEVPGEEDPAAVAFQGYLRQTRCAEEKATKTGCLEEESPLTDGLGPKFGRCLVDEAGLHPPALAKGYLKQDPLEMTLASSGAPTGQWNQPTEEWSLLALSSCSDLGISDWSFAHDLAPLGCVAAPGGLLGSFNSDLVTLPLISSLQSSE

Apparent Kd, inactive:
B1 no binding seen
B2 no binding seen
B3 no binding seen
B4 no binding seen
B5 no binding seen
B6 no binding seen
B7 no binding seen
B8 no binding seen
B9 no binding seen
B10 no binding seen
B11 no binding seen
B12 no binding seen
B13 > 2.78 µM
B14 no binding seen
B15 no binding seen
B16 no binding seen
B17 no binding seen
B18 no binding seen
B19 no binding seen
B20 no binding seen
B21 no binding seen
B22 no binding seen
B23 no binding seen
B24 no binding seen
B25 no binding seen
B26 no binding seen
B27 no binding seen
B28 no binding seen
B29 no binding seen
B30 no binding seen
B31 no binding seen
B32 no binding seen
B33 no binding seen
B34 no binding seen
B35 no binding seen
B36 no binding seen
B37 no binding seen
